Screening results deposited in PubChem by The Scripps Research Institute Molecular Screening Center.
GPR151 activ = activators of human GPR151, primary screen, cell-based, PathHunter beta-arrestin, luminescence. PathHunter beta-arrestin GPR151 cells. 650,000 compounds, 1% hits. G-protein coupled receptor 151 (Homo sapiens), Q8TDV0. AID 1508602, 2020. activation, % at 11.2 µM; in the data active = activation above about 4.9%;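 also: 0% = median of compound wells and 100% = cells with positive control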
MITF primary = MITF inhibitors, primary screen, biochemical, AlphaScreen, human; AlphaScreen MITF homodimerization, bead proximity signal; inhibition, % at 2.6 µM; 650,000 compounds, 0.91% hits; in the data active = inhibition above about 50%;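 also: 0% = vehicle wells with protein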
TEAD-YAP inh = TEAD-YAP interaction inhibition, primary screen, TEAD-YAP interaction inhibitor project, luminescence, HEK-TIYL cells | 640,000 compounds, 1.4% hits | TEAD-Gal4/YAP UAS-luciferase luminescence | inhibition, % at 9.12 µM; in the data active = inhibition above about 32%;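 also: 0% = median of test compound wells and 100% = reference inhibitor wells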
FBW7 act = FBW7 E3 ligase activators, primary screen, biochemical, AlphaScreen, human; normalized activity (activation), % at 26.1 µM; 650,000 compounds, 0.13% hits; F-box/WD repeat-containing protein 7 (Homo sapiens), Q969H0; AID 1259310, 2017; AlphaScreen FBW7–phospho-cyclin E peptide binding, activator screen; in the data active = normalized activity above about 1.9%;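 also: purified mutant Fbw7 with reduced substrate affinity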
Target sequence (Q969H0 whole entry, looked up): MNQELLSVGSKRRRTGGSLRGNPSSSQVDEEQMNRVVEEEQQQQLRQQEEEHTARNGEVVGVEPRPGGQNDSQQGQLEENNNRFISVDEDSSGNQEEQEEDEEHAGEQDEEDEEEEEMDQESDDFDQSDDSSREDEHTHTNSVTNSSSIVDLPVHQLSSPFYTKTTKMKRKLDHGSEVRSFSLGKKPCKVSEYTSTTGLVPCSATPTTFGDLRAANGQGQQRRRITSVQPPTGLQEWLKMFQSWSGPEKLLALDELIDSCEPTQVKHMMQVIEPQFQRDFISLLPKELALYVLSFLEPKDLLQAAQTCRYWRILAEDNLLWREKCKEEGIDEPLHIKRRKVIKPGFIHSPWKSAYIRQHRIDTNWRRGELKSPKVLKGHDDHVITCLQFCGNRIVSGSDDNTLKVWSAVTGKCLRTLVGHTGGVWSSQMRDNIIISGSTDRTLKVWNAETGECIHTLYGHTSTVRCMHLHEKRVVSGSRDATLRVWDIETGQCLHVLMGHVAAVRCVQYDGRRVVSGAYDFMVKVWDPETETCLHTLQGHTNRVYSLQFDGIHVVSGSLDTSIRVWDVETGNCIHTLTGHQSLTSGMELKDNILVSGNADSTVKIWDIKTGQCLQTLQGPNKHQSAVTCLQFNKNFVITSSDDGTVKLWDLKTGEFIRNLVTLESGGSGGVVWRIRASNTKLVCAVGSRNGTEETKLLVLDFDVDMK
* marks the source's active call; other numbers are inactive results. Sampled rows, rich in hits. Any-hit rate of the full collection: about 3.4%.

SMILES	GPR151 activ	MITF primary	TEAD-YAP inh	FBW7 act
O=C(N/N=C/c1ccc(O)cc1O)c1ccc[n+]([O-])c1	-1	73*	-8	-1
CCC1(C)OC(=O)N(CCc2c(C)[nH]c3ccc(F)cc23)C1(C)O (centres undefined)	0	-7	5	0
O=C(NNc1ccc([N+](=O)[O-])cc1[N+](=O)[O-])c1ccncc1	1	7	-4	0
O=C1CCCN1CCCNc1nc(NCc2ccc3c(c2)OCO3)nc2c1ncn2-c1ccsc1	3	19	5	0
COc1ccc(CC(=O)Nc2ncc3ccc(-c4cn[nH]c4)cc3c2Cl)cc1	1	14	40*	1
COc1ccc(-c2cc3ccccc3oc2=O)cc1N	-1	4	33*	0
O=S(=O)(c1cccs1)N1CCN(CCO)CC1	1	-2	7	0
CNC(=O)c1cncnc1Nc1cc(Nc2ccc3c(c2)CC(=O)N3)ncc1C(F)(F)F	0	2	25	0
CCOc1ccc2nc(N3CCC(C(=O)Nc4cccc(C(C)=O)c4)CC3)sc2c1	1	19	69*	1
CCOC(=O)c1c(NC(=O)c2cccc([N+](=O)[O-])c2)sc(C(=O)Nc2ccc(C)cc2C)c1C	3	12	8	0
O=C(CSc1nc2ncccc2[nH]1)Nc1ccc(Cl)c(F)c1	0	-2	2	0
COc1ccc2oc(-c3ccccc3Cl)cc(=O)c2c1	-5	6	49*	2.6*
CCC(=O)NC(c1ccccc1Cl)c1ccc2cccnc2c1O (centres undefined)	0	31	89*	-2
Cc1cc(-n2sc(Cl)c(C)c2=O)ccc1Cl	0	-3	43*	0
Cc1ccc(CNC(=O)c2cn(C)c(=O)c3c2c2ccccc2n3C)cc1	1	-2	11	0
Cc1ccc(/C(O)=C(\C#N)c2nc3ccccc3c(=O)[nH]2)cc1	0	-3	-21	0
O=C(Nc1ccc(Br)cc1)NC1CC(=O)N(c2ccc(F)cc2)C1 (centres undefined)	-1	-6	6	0
CC(=O)N(NC(=O)c1cccc([N+](=O)[O-])c1)S(=O)(=O)c1ccc(C)cc1	0	2	10	0
CCNC(=O)CCOc1cccc(C)c1	-1	-5	8	0
O=C(N/N=C/c1cc([N+](=O)[O-])cc([N+](=O)[O-])c1O)c1ccncc1	0	11	7	0
O=S1(=O)CCC(NC(=S)Nc2ccc(OC(F)F)cc2)C1 (centres undefined)	0	-8	41*	0
CCN1C(=O)CC(C(=O)Nc2cccc(Cl)c2)SC1=Nc1cccc(C(F)(F)F)c1 (centres undefined)	0	-5	3	0
COc1cccc(OC)c1OCCOc1ccccc1C	0	-12	8	0
CN(C)S(=O)(=O)c1cccc(NC(=S)Nc2ccccc2C#N)c1	1	-3	87*	0
Cc1ccc(O)c(NC(=O)c2cc3ncc(Br)cn3n2)c1	-1	13	-10	1
SMILES	GPR151 activ	MITF primary	TEAD-YAP inh	FBW7 act
Cc1cccc(-n2ncc3c(Nc4cccc(C)c4C)ncnc32)c1	0	-5	42*	0
Nc1ccc(Oc2ccc3c(c2)C(=O)N(Cc2cccnc2)C3=O)cc1	1	10	35*	0
CCN(c1ccccc1)S(=O)(=O)c1cc(C(=O)Nc2ccc(Oc3ccccc3)cc2)ccc1F	1	18	49*	0
CCn1c(SCC(=O)Nc2ccc(OC)cc2OC)nnc1-c1c[nH]c2ccccc12	1	-7	7	0
C/C(=N\NC(=O)c1ccc(O)c(O)c1)c1ccc(Br)c([N+](=O)[O-])c1	-2	20	32*	0
Cc1c(/C=C/C(=O)c2ccc(O)cc2)cnn1C	-1	0	51*	0
N#Cc1ccc(-c2cnc3ccc(NCCc4cccnc4)nn23)cc1	-1	15	34*	0
Cc1ccc(NSc2ccccc2[N+](=O)[O-])cc1	1	4	56*	0
Cc1ccc(Nc2c([N+](=O)[O-])c(=O)oc3ccccc23)cc1	0	10	-1	0
Cc1[nH]nc2c1C(c1cccc([N+](=O)[O-])c1)C1=C(CC(C)(C)CC1=O)N2 (centres undefined)	1	0	-3	0
O=C(NCCc1ccccc1)c1ccc(OC2CCN(C(=O)Cn3cncn3)CC2)cc1	0	0	76*	0
COc1ccccc1Nc1ncc(C(=O)NCCC(C)C)c2ccccc12	0	14	-7	0
COc1ccccc1NC(=O)c1oc2ccc3c(c2c1C)C(=O)CC(C)(C)O3	0	-7	33*	0
COc1ccc(-c2cc(C(F)(F)F)n3nc(C(=O)N4CCN(C)CC4)cc3n2)cc1	-1	-2	5	0
CCCOC(=O)C1=C(C)NC2=C(C(=O)CC(c3ccc(OC)c(OC)c3)C2)C1c1ccc(Cl)c(Cl)c1 (centres undefined)	1	3	-3	0
O=C(NCCO)c1cccc(N2CCCC2CO)n1 (centres undefined)	-1	12	4	0
CC(NC(=O)c1ccc(F)cc1)c1ccc2c(c1)OCCO2 (centres undefined)	0	5	-1	0
COc1ccccc1NC(=O)c1ccccc1NC(=O)c1ccccc1	0	15	9	2
N#CC1=C(N)OC2=C(CCC/C2=C/c2ccoc2)C1c1ccoc1 (centres undefined)	2	58*	-12	0
CCN(CC)c1ccc2c(c1)OC(N)=C(C#N)C2c1ccccc1 (centres undefined)	1	2	17	3.4*
COC(=O)C1=C(C)NC2=C(C(=O)CC(c3ccccc3)C2)C1c1ccc(O)c([N+](=O)[O-])c1 (centres undefined)	0	18	9	0
c1csc(CNc2ncnc3ccccc23)c1	2	3	51*	0
CC[n+]1c(/C=C/c2ccc(OC)c(OC)c2)ccc2ccccc21	1	15	59*	1
Cc1c(C(=O)O)c(O)cc2c1C(=O)c1c(O)c([C@H]3O[C@H](CO)[C@@H](O)[C@H](O)[C@H]3O)c(O)c(O)c1C2=O	-2	90*	0	0
Cc1[nH]n(-c2ccccc2)c(=O)c1/C=N/NC(=O)C1COc2ccccc2O1 (centres undefined)	3	-12	36*	0
CC(=O)Oc1ccc2cc(NC(=O)c3ccc(C)cc3)c(=O)oc2c1	0	9	52*	0
CC1(C)CC(=NNC(=O)c2ccncc2)CC(C)(C)N1	0	-5	-2	0
